Shown is part of a subset that was picked to be rich in hits.
Chlamy TAG – increases triacylglycerol in Chlamydomonas reinhardtii | Chlamydomonas reinhardtii TAG, Nile Red fluorescence, 72 h | calls only at 10 µM (by protocol) | 44,000 tested, 0.84% active; call rule not given here;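 note: hits raise Nile Red signal meaning more stored TAG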
Of the large screens only hits and unclear results are named; the others gave an inactive call.

CN1C(=O)C(=O)C(=C(O)c2ccc(Br)cc2)C1c1ccc(Cl)cc1 (stereo not drawn)	none
CC(=O)c1ccc(NC(=O)COc2ccccc2[N+](=O)[O-])cc1	none
CCc1ccccc1NC(=O)CCSc1ccc(Cl)cc1	none
CCOc1ccc(OCCOCCN2CCOCC2)cc1	none
CC(C)NC(=O)c1ccccc1NC(=O)c1ccc(Br)cc1	Chlamy TAG active
Cc1ccc(C(=O)Nc2ccccc2)cc1S(=O)(=O)Nc1ccc(C(=O)O)cc1	none
CCN(Cc1ccccc1)Cc1ccco1	none
CCc1ccc(OCCOCCN2CCOCC2)cc1	Chlamy TAG active
CCC(C)c1ccccc1OCCOCCN1CCCC1 (stereo not drawn)	none
Fc1ccccc1OCCN1CCOCC1	none
COc1ccc([N+](=O)[O-])cc1NC(=O)CCN1CCC(C(N)=O)CC1	none
COc1ccc(Br)cc1CN1CCCC(C(=O)N2CCCC2)C1 (stereo not drawn)	none
Clc1ccc(OCCOCCN2CCOCC2)cc1Cl	none
O=C(Nc1ccccc1Cl)c1cccc(Cl)c1Cl	none
Cc1cc(C(=O)Nc2ccc(S(=O)(=O)NC(C)(C)C)cc2)ccc1[N+](=O)[O-]	none
COc1ccc(S(=O)(=O)Nc2cccc(C)c2C)cc1	none
COc1ccc(C(=O)Nc2sc(Cc3ccccc3)c(C)c2C(N)=O)cc1Br	none
O=C(O)C1CC=CCC1C(=O)Nc1ccc(F)cc1F (stereo not drawn)	Chlamy TAG active
Cc1ccc(Cl)cc1NC(=O)C1C2C=CC(O2)C1C(=O)O (stereo not drawn)	none
COc1cccc(N2CCN(C3CC(=O)N(c4cc(Cl)ccc4C)C3=O)CC2)c1 (stereo not drawn)	none
CCC(C)c1ccccc1OCCNC(C)C (stereo not drawn)	none
CCC(C)c1ccccc1OCCN1CCCC1 (stereo not drawn)	none
O=C(Nc1ccccc1C(=O)NCCCCO)c1ccc(Br)cc1	none
Cc1cccc(C(=O)Nc2ccc(F)cc2F)c1	none
CC(C)c1ccc(C(=O)Nc2ccccc2C(N)=O)cc1	none
Cc1ccc(C(=O)Nc2nccs2)cc1Br	none
CC(C)NC(=O)c1ccccc1NC(=O)c1ccc(Cl)cc1	Chlamy TAG active
O=C(O)C1C2C=CC(O2)C1C(=O)Nc1ccccc1F (stereo not drawn)	Chlamy TAG active
CCC(CC)C(=O)Nc1ccc(C(=O)Nc2nccs2)cc1	Chlamy TAG active
CC(C)c1ccc(CN2CCOCC2)cc1	Chlamy TAG active
Cc1ccc(SCC(=O)NC2CCCC2)cc1	none
Cc1ccc(NC(=O)C2CC=CCC2C(=O)O)c(Br)c1 (stereo not drawn)	none
O=C(COc1ccc(Cl)cc1)Nc1ccc(NC(=O)c2ccccc2)cc1	none
CCC(C)c1ccccc1OCCCN1CCOCC1 (stereo not drawn)	Chlamy TAG active
c1ccc(-c2ccccc2OCCCN2CCOCC2)cc1	none
Clc1ccc(CN2CCOCC2)cc1Cl	none
O=C(Nc1ccccc1C(=O)Nc1ccccc1Cl)c1ccncc1	Chlamy TAG active
CCCC(C)C(=O)N1CC(C)CC(C)C1 (stereo not drawn)	none
O=C(Nc1ccccc1F)[C@@H]1C2C=CC(C2)[C@@H]1C(=O)O (stereo partly drawn)	none
CC(C)CC(=O)N1CCN(Cc2ccccn2)CC1	none
Cc1ccc(NS(=O)(=O)c2ccc([N+](=O)[O-])cc2)cc1	none
Cc1ccc(S(=O)(=O)c2ccc(C)cc2)cc1	none
COc1cc(NC(=O)CSCc2ccccc2)c(C(=O)O)cc1OC	none
O=C(Nc1ccccc1F)c1ccc(Br)cc1	none
O=[N+]([O-])c1ccccc1OCCCN1CCOCC1	none
O=C(CSc1ccccc1)Nc1nnc(CCC(=O)c2ccccc2)s1	none
CCOc1cc(C(=O)Nc2ccc(C)cc2Br)cc(OCC)c1OCC	none
CC(C)NC(=O)c1ccccc1NC(=O)c1ccccc1	none
O=[N+]([O-])c1ccc(N2CCN(c3ccccc3)CC2)cc1N1CCOCC1	none
Cc1ccc(NC(=O)CCCc2ccccc2)cc1F	none
O=C(Nc1ccccc1C(=O)NCCc1ccccc1)c1ccncc1	none
O=C(c1ccc(Cl)cc1)N1CCN(c2ccc([N+](=O)[O-])c(SCc3ccco3)c2)CC1	none
N#CC1=C(N)OC2=C(C(=O)CCC2)C1c1cccc(Oc2ccccc2)c1 (stereo not drawn)	none
Cc1ccc(Cl)cc1NC(=O)C1CC=CCC1C(=O)O (stereo not drawn)	none
CCO/N=C(/c1nonc1N)N1CCOCC1	none
Cc1ccc(S(=O)(=O)c2ccc(-c3ccc([N+](=O)[O-])cc3)cc2)cc1	Chlamy TAG active
Cc1ccc(OCC(=O)Nc2ccc(C(=O)Nc3nccs3)cc2)cc1C	none
CC(=O)NC(/C=C/c1ccccc1)c1cc([N+](=O)[O-])c2cccnc2c1O (stereo not drawn)	none
CCC(C)c1ccccc1OCCOCCN1CCOCC1 (stereo not drawn)	Chlamy TAG active
CCC(C)c1ccccc1OCCCCN1CCCC1 (stereo not drawn)	Chlamy TAG active
CC(C)c1ccc(CN2CCC(O)CC2)cc1	none
O=C(CN(Cc1ccccc1Cl)S(=O)(=O)c1ccc(Cl)cc1)NC1CC1	none
NC(=O)c1ccc(N2CCCC2)c([N+](=O)[O-])c1	none
CCc1cccc(OCC(=O)Nc2cc(OC)c(OC)cc2C(=O)O)c1	Chlamy TAG active
COc1ccc(OCC(=O)Nc2cc(OC)c(OC)cc2C(=O)O)cc1	none

Source: PubChem BioAssay
